# In the supplement of paper PMC10849652:
# The full data set covers some 7,900 targets. This sample favours those with a hit. About 0.6% of all pairs of compound and target were hits. A number with no mark means an inactive call.
# Legend:
# Test in all cases: log2 fold change, soluble protein after heating vs DMSO (PISA); higher = thermal stabilisation; K562 cells, 10 uM, 30 min; active = over 0.2 and 3.5 SD of the protein, either way, in both replicates (recomputed)
# erlotinib = compound: C#Cc1cccc(Nc2ncnc3cc(OCCOC)c(OCCOC)cc23)c1 [erlotinib]
# Outline: (§1)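 K562 cells at 2×10^6 cells/mL were treated for 30 min with 10 μM compound, and aliquots were heated for 3 min over 48°C-58°C before pooling. Extraction used PBS with 0.5% NP-40 at 4°C, and soluble protein was the supernatant after 21,000xg for 90 min, measured by TMTpro 16plex LC-MS/MS with channel sums equalised. Thermal stability values, relative to control samples and from duplicates, are log2 fold changes.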
# [1] = compound: C/C(=N\NC(=O)C1=CC(=CC=C1)S(=O)(=O)N2CCOCC2)/C3=C(C=CC(=C3)Cl)O
# Outline: as §1
# [2] = compound: C1=CC(=C(C=C1Cl)C2=NC3=NC=CN=C3C(=N2)NC4=CC=NC=C4)F
# Outline: as §1
# [3] = compound: C1=CC(=CC=C1C2=NC3=C(N2)C=C(C=C3)C(=O)N)OC4=CC=C(C=C4)Cl
# Outline: as §1
# [4] = compound: C1=CC2=C(C=CC(=C2)/C=C\3/C(=O)NC(=NCC4=CC=CS4)S3)N=C1
# Outline: as §1
# [5] = compound: C1=CC2=NC=CN=C2C=C1/C=C/3\C(=O)NC(=O)S3
# Outline: as §1
# [6] = compound: C1=CC=C(C=C1)C2=NC(=C(N2)C3=CC=NC=C3)C4=CC(=C(C=C4)Cl)O
# Outline: as §1
# [7] = compound: C1=CC=C2C(=C1)C3=NNC4=CC=CC(=C43)C2=O
# Outline: as §1
# [8] = compound: C1CCN(C1)C(=O)NC2=CC=CC(=C2)NC3=NC=C(C(=N3)NCCC4=CN=CN4)Br
# Outline: as §1
# [9] = compound: C1CN(CCC1(CC2=CC=C(C=C2)Cl)N)C3=NC=NC4=C3C=CN4
# Outline: as §1
# IRAK-1-4 Inhibitor I = compound: C1COCCN1CCN2C3=CC=CC=C3N=C2NC(=O)C4=CC(=CC=C4)[N+](=O)[O-] [IRAK-1-4 Inhibitor I]
# Outline: as §1
# ibrutinib = compound: C=CC(=O)N1CCC[C@@H](n2nc(-c3ccc(Oc4ccccc4)cc3)c3c(N)ncnc32)C1 [ibrutinib]
# Outline: as §1
# [10] = compound: CC(=O)c1cnc2ccc(-c3cc(Cl)c(O)c(Cl)c3)nc2c1N[C@H]1CC[C@H](CN(C)C)CC1
# Outline: as §1
# ralimetinib = compound: CC(C)(C)Cn1c(N)nc2ccc(-c3[nH]c(C(C)(C)C)nc3-c3ccc(F)cc3)nc21 [ralimetinib]
# Outline: as §1
# [11] = compound: CC(C)(O)CC(=O)NCCn1ccc2ncnc(Nc3ccc(Oc4cccc(C(F)(F)F)c4)c(Cl)c3)c21
# Outline: as §1
# [12] = compound: CC(C)C1=C2N=C(C=C(N2N=C1)NCC3=CC=CC=C3)NCCCCCCN
# Outline: as §1
# [13] = compound: CC(C)C[C@@H](C=O)NC(=O)[C@H](CC(C)C)NC(=O)[C@H](CC(C)C)NC(=O)OCc1ccccc1
# Outline: as §1
# pinometostat = compound: CC(C)N(C[C@H]1O[C@@H](n2cnc3c(N)ncnc32)[C@H](O)[C@@H]1O)[C@H]1C[C@@H](CCc2nc3cc(C(C)(C)C)ccc3[nH]2)C1 [pinometostat]
# Outline: as §1
# [14] = compound: CC1=C(C(CC(=O)N1)C2=CC=C(C=C2)C(F)(F)F)C(=O)NC3=C(C=C4C(=C3)C=NN4)F
# Outline: as §1
# [15] = compound: CC1=C(C2=C(C=C1)C(=O)C3=CC=CC=C3N2CCCN)C
# Outline: as §1
# Sequence of UniProt Q00537 (Q00537 whole entry, looked up): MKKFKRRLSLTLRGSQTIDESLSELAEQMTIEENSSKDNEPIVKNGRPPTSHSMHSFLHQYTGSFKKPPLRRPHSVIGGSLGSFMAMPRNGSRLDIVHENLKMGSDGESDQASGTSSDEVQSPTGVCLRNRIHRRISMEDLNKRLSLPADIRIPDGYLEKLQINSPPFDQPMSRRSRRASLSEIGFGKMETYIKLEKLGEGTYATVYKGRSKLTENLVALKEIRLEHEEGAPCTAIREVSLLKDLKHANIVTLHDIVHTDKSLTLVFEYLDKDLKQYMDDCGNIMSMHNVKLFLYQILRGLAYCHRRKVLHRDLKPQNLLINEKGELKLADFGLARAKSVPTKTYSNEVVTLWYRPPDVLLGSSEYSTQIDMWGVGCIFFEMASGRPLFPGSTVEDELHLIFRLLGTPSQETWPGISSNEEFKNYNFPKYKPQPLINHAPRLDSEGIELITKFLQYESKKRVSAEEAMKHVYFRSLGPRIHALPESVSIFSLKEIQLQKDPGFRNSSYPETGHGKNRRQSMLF
# Sequence of UniProt P46527 (P46527 whole entry, looked up): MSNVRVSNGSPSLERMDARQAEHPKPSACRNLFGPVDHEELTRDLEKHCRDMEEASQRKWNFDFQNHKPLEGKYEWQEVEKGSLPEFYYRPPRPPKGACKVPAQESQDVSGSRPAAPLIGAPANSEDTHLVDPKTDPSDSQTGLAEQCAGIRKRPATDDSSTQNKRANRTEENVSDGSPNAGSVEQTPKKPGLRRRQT
# Sequence of UniProt P24311 (P24311 whole entry, looked up): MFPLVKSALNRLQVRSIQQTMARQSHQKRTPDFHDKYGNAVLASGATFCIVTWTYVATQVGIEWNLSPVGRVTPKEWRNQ
# Sequence of UniProt P19784 (P19784 whole entry, looked up): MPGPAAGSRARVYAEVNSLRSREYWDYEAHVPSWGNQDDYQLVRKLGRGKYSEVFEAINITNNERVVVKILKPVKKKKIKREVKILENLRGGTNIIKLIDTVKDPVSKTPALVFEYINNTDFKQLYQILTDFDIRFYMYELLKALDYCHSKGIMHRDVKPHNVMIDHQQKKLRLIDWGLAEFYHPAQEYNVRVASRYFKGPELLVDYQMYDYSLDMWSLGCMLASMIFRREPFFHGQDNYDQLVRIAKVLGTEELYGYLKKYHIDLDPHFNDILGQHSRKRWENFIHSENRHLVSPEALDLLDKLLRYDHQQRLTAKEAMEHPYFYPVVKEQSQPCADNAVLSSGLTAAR
# Sequence of UniProt O75390 (O75390 whole entry, looked up): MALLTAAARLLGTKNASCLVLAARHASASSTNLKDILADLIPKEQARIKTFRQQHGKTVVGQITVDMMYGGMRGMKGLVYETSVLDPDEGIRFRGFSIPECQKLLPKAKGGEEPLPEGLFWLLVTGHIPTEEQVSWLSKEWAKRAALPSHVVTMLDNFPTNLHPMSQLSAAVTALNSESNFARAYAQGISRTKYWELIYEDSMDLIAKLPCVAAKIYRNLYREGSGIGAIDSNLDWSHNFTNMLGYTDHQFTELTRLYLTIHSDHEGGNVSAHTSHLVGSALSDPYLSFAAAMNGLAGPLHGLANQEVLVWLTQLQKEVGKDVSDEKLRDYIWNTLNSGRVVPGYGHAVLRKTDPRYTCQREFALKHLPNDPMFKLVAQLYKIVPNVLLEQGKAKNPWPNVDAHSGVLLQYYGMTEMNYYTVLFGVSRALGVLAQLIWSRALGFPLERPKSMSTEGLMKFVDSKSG
# Sequence of UniProt Q16740 (Q16740 whole entry, looked up): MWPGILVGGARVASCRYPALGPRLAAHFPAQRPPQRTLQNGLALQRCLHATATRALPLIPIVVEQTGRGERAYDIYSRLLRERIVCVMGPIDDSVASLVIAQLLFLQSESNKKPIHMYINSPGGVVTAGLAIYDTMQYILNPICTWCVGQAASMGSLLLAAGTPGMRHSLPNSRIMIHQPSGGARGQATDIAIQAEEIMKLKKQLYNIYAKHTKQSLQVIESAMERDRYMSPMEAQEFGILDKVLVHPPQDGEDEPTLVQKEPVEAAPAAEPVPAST
# Sequence of UniProt Q9Y2V0 (Q9Y2V0 whole entry, looked up): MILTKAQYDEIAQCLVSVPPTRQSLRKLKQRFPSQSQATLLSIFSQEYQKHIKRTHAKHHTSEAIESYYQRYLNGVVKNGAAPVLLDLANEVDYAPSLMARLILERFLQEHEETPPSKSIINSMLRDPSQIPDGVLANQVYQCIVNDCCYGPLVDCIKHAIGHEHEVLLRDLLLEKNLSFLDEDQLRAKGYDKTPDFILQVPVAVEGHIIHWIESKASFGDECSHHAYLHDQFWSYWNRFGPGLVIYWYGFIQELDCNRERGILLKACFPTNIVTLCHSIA
# Sequence of UniProt Q9UIB8 (Q9UIB8 whole entry, looked up): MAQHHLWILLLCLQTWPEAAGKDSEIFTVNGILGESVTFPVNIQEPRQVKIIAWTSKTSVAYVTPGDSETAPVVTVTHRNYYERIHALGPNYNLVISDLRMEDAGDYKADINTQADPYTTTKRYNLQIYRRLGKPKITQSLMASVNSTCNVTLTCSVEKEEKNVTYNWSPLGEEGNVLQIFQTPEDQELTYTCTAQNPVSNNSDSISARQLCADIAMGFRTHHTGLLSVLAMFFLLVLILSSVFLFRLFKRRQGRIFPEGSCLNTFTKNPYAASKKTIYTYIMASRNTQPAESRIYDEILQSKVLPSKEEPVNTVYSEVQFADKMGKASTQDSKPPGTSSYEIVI
# Sequence of UniProt Q96G28 (Q96G28 whole entry, looked up): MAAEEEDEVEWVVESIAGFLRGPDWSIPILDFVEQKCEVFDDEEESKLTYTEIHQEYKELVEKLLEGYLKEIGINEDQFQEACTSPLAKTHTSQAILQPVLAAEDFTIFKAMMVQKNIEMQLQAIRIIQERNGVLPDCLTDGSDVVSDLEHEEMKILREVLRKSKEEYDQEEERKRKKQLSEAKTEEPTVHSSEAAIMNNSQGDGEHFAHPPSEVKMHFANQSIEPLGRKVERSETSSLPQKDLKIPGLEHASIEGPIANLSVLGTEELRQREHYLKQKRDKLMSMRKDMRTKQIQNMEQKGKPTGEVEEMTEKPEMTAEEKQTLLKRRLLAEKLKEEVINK
# Sequence of UniProt P55060 (P55060 whole entry, looked up): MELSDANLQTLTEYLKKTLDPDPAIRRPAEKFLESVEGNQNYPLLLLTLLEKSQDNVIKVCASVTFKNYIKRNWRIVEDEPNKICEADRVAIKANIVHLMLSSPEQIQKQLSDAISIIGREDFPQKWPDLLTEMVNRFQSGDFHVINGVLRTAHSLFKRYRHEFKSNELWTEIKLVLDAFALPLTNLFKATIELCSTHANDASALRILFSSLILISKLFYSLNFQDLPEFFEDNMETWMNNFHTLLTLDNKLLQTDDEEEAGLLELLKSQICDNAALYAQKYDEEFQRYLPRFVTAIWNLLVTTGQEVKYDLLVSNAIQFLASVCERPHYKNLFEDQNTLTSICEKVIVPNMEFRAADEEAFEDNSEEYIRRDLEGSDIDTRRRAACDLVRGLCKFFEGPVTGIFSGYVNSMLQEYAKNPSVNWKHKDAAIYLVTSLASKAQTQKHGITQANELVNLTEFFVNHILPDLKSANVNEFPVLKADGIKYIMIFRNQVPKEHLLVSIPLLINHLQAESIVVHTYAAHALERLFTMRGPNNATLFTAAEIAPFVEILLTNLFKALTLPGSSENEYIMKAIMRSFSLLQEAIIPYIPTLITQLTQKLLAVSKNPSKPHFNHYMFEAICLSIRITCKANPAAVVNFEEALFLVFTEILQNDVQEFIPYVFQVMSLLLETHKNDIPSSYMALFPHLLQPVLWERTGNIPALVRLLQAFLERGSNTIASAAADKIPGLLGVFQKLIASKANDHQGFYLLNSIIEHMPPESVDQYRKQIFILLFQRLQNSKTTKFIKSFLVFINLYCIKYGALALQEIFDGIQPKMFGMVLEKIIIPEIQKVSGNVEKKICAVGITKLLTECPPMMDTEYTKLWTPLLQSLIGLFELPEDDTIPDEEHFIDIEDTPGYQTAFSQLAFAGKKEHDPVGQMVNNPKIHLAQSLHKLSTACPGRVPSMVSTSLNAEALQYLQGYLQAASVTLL
# Sequence of UniProt P49336 (P49336 whole entry, looked up): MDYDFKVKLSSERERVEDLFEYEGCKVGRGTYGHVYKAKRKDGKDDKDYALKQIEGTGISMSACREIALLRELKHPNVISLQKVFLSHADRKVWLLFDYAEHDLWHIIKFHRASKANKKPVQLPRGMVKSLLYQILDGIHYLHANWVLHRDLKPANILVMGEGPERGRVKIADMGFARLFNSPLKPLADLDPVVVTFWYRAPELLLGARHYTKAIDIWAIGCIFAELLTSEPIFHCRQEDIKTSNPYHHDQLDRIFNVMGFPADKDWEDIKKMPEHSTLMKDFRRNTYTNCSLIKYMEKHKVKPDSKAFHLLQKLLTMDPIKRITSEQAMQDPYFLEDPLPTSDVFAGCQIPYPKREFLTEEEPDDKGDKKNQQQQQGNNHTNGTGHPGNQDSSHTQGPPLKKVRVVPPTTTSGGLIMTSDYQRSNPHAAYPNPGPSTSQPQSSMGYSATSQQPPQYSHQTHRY
# Sequence of UniProt Q96KA5 (Q96KA5 whole entry, looked up): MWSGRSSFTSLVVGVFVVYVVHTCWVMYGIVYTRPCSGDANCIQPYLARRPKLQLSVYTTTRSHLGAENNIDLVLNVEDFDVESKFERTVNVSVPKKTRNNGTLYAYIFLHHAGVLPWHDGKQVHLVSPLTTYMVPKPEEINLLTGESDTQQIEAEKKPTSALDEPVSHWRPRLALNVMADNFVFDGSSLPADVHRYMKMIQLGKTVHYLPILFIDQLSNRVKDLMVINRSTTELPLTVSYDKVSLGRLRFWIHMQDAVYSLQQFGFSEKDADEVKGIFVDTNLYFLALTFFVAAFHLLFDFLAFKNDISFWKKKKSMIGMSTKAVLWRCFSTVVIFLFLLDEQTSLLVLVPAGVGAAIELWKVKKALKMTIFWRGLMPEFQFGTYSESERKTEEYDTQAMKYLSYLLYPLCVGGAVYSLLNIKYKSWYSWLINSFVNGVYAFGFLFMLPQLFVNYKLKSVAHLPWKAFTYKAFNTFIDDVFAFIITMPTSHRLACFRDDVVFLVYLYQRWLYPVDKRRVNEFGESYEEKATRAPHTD
Target,log2 fold change (erlotinib),log2 fold change [1],log2 fold change [2],log2 fold change [3],log2 fold change [4],log2 fold change [5],log2 fold change [6],log2 fold change [7],log2 fold change [8],log2 fold change [9],log2 fold change (IRAK-1-4 Inhibitor I),log2 fold change (ibrutinib),log2 fold change [10],log2 fold change (ralimetinib),log2 fold change [11],log2 fold change [12],log2 fold change [13],log2 fold change (pinometostat),log2 fold change [14],log2 fold change [15]
CSNK2A2 (UniProt P19784),-0.053,-0.08,0.046,-0.006,0.22 (active),0.591 (active),-0.038,0.185,0.034,-0.047,0.033,0.006,0.585 (active),0.001,-0.065,0.026,-0.029,0.149,0.009,0.235 (active)
CSE1L (UniProt P55060),-0.005,0.056,0.064,-0.033,0,0.052,0.012,-0.044,0.028,-0.04,0.001,-0.028,0.033,-0.011,-0.144,-0.145,-0.029,-0.027,-0.008,-0.02
CFAP36 isoform 2 (UniProt Q96G28),0.048,-0.11,-0.046,0.005,0.059,0.042,-0.068,0.007,0.127,-0.111,-0.183,-0.022,0.001,0.053,-0.012,-0.09,0.065,0.024,–,0.103
CPT2 (UniProt P23786),-0.096,-0.087,0.068,0.636,0.07,0.076,0.163,0.066,0.004,0.23,0.101,0.095,0.201,-0.079,-0.704 (active),-0.488,0.16,-0.145,-0.051,0.256
CRTC1 isoform 2 (UniProt Q6UUV9),0.007,0.07,-0.228,0.068,0.185,-0.052,-0.229,-0.051,-0.053,0.021,0.026,-0.061,-0.023,0.025,-0.042,0.112,-0.041,-0.024,–,0.072
CSNK1A1 (UniProt P48729),0.073,0.002,-0.028,-0.002,-0.008,0.018,-0.029,-0.088,0.001,-0.064,-0.016,0.015,-0.053,0.026,-0.041,-0.25 (active),0.145,0.112,0.038,0.028
CDK8 (UniProt P49336),-0.098,-0.094,-0.161,0.028,-0.023,0.102,-0.087,0.287,-0.044,0.034,0.006,-0.011,0.487 (active),-0.174,-0.15,-0.067,0.096,-0.057,–,-0.005
COPS4 (UniProt Q9BT78),-0.002,0.061,0.13,-0.004,0.036,-0.006,0.054,0.024,-0.009,-0.002,0.015,0.043,0.01,-0.004,-0.014,0.009,-0.008,-0.048,-0.019,0.028
CS (UniProt O75390),0.028,0.035,0.033,0.002,0.051,-0.009,0.072,-0.064,-0.015,0.035,0.02,-0.004,0.002,-0.04,-0.178,-0.148,-0.069,-0.05,0.02,0.008
CLPTM1L (UniProt Q96KA5),0.011,0.04,-0.029,0.063,0.032,0.018,-0.002,-0.037,-0.022,0.017,0.051,–,-0.033,-0.05,-0.069,-0.281 (active),0.006,0.023,0.042,0.033
C15orf41 (UniProt Q9Y2V0),0.02,0.017,0.002,-0.033,-0.018,–,0.001,-0.098,0.115,0.075,0.105,–,0.062,0.004,-0.103,-0.17,0.11,0.027,–,-0.117
CLPP (UniProt Q16740),-0.025,0.013,-0.069,0.037,0.042,0.003,0.023,0.035,-0.028,0.022,-0.023,–,0.022,-0.012,0.017,0.097,-0.008,-0.094,-0.011,0.079
COX7B (UniProt P24311),-0.022,0.058,0.109,0.006,-0.081,0.057,–,-0.009,0.085,0.016,0.045,0.074,0.034,–,-0.011,0.112,–,-0.139,-0.011,0.266
CD84 (UniProt Q9UIB8),0.131,0.052,-0.027,0.099,0.01,–,–,0.033,-0.032,0.111,–,–,-0.166,–,0.068,0.024,–,–,–,0.233
CDKN1B (UniProt P46527),-0.076,0.027,-0.133,0.064,-0.217,-0.049,-0.1,-0.01,–,–,0.023,0.015,0.173,-0.024,0.012,0.215,0.536 (active),-0.023,0.018,–
CDK17 isoform 2 (UniProt Q00537),0.086,0.008,0.059,-0.075,-0.123,-0.081,–,0.064,–,–,0.101,0.003,0.258,–,-0.069,0.078,–,0.037,–,–
